# Test results as given in PubChem BioAssay (Tox21).
# Unmarked numbers belong to inactive results. Calls of active or inactive are those of the source. The call rests on the fitted dose curve; in most records, active means well fitted curve in the direction sought with a large enough effect in the repeat runs; inconclusive means weak or mixed curves; inactive means flat fitted curve, though single readings scatter.
# Assay: qHTS assay to test for compound auto fluorescence at 590 nm (red) in HEK293 cells (AID 720679)
# Conditions: red autofluorescence 540/590 nm; series mostly up to 91.3 µM; fluorescence, % of fluorescent control: at the top concentration
# Text: National Center for Advancing Translational Sciences [NCATS]
# NIH Chemical Genomics Center [NCGC]
# U.S. Environmental Protection Agency [EPA]
# National Institutes of Environmental Health Sciences [NIEHS]
# National Toxicology Program [NTP]
# U.S. Food and Drug Administration [FDA]
# Compound auto fluorescence often interferes with screening of the compound library against various biological targets and signaling pathways. Some of these compounds may have fluorophoric properties. Such properties may interfere with the assay outputs resulting in false positives and/or negatives. To decrease such complications and ensure the compound activities are relevant in terms of biological response, the Tox21 10K compound library was screened for auto fluorescence.
# From the fluorophores used as reporter signals in our screening assays, the auto fluorescence equivalencies of compounds against three fluorophores have been evaluated: Triamterene, Fluorescein and Rose Bengal sodium for blue, green and red fluorescence, respectively. The fluorescence intensities were measured using Excitation/Emission wavelengths at 405/460nm, 485/535nm and 540/590nm for blue, green and red labels, respectively. This assay includes the red fluorescence data.
# Tox21 Assay Protocol Summary:
# 2,000 HEK293 cells in 5 uL of culture medium containing 10% dialyzed FBS per well were dispensed into black wall/clear bottom 1536-well plates using a Multidrop Combi Dispenser (Thermo Scientific). The assay plates were incubated for 4-5 hr at 37C to allow cell attachment to the well bottom, followed by the transfer of 23 nL compound or DMSO vehicle by a pintool work station (Kalypsys, San Diego, CA). After the assay plates were incubated overnight at 37C and 5% CO2, fluorescence intensities in the assay plates were measured by an Envision (PerkinElmer, Shelton, CT) plate reader using three labels for measuring blue, green and red fluorescence at […] 460, 535 and 590nm respectively.
# On the % scale 0 is the no-effect control and ±100 the full control effect.
SMILES,"fluorescence, % of fluorescent control",outcome
Cc1cnc(C)c(C)n1,0.187% [at 95.7 µM],
CO[C@H]1C=CO[C@@]2(C)Oc3c(C)c(O)c4c(O)c(c5c(c4c3C2=O)=NC2(CCN(CC(C)C)CC2)N=5)NC(=O)/C(C)=C\C=C/[C@H](C)[C@H](O)[C@@H](C)[C@@H](O)[C@@H](C)[C@H](OC(C)=O)[C@@H]1C,,inactive
CO/N=C1\CN(c2nc3c(cc2F)c(=O)c(C(=O)O)cn3C2CC2)CC1CN (stereo not given),-0.0437% [at 46 µM],
Oc1cc(O)c(Cl)cc1Cl,-0.253% [at 95.7 µM],
COC(=O)CC(=O)C(C)(C)C,0.264%,
C=CC(C)(O)CCCC(C)CCCC(C)CCCC(C)C (stereo not given),0.0928%,
CCC(C(=O)OCCN(CC)CC)c1ccccc1 (stereo not given),-0.684% [at 46 µM],
CC1=C(/C=C/C(C)=C\C=C\C(C)=C\C(=O)O)C(C)(C)CCC1,0.035%,
CCCOC(=O)c1ccc(N)cc1,-0.0018% [at 46 µM],
CCCCCCCCCCCCCCC[C@H](O)[C@@H](N)CO,0.367% [at 46 µM],
CC(C)(O)c1ccccc1CC[C@@H](SCC1(CC(=O)O)CC1)c1cccc(/C=C/c2ccc3ccc(Cl)cc3n2)c1,0.0691% [at 46 µM],
CNC(=O)N(c1ccccc1)c1ccccc1,0.0139%,
CCCc1c(OCCCOc2ccc(OCC(=O)O)cc2)ccc(C(C)=O)c1O,0.214%,
CCOC(=O)OCC,-0.285% [at 95.7 µM],
O=C(N[C@@H](c1ccccc1)[C@@H]1CCCCN1)c1cccc(C(F)(F)F)c1Cl,-0.0223%,
COc1cc2ncnc(Nc3ccc(F)c(Cl)c3)c2cc1OCCCN1CCOCC1,0.262% [at 46 µM],
Nc1nccs1,,inactive
O=C(NCCCN1CCOCC1)c1ccc(Cl)cc1,0.0429% [at 46 µM],
N#C[C@@H]1C[C@@H]2C[C@@H]2N1C(=O)[C@@H](N)C12CC3CC(CC(O)(C3)C1)C2,0.0098% [at 46 µM],
CC1=NN(c2ccc(C(=O)O)cc2)C(=O)C1,-0.15%,

SMILES,"fluorescence, % of fluorescent control",outcome
O=C(CS)OCCOC(=O)CS,0.367%,
CCN(Cc1cccc(S(=O)(=O)O)c1)c1ccc(C(=C2C=CC(=[N+](CC)Cc3cccc(S(=O)(=O)[O-])c3)C=C2)c2ccccc2)cc1,-0.277%,
CCCCC/C(=C\c1ccccc1)CO,-0.0983% [at 95.7 µM],
O=C(CCCN1CCC(O)(c2ccc(Br)cc2)CC1)c1ccc(F)cc1,-0.139% [at 18.6 µM],
CC(=O)[C@H]1CC[C@H]2[C@@H]3C=CC4=CC(=O)CC[C@@]4(C)[C@@H]3CC[C@]12C,-0.3% [at 18.6 µM],
CC1CC(=O)NN=C1c1ccc(NCC(C)(C)NCC(O)COc2cc(Cl)ccc2C#N)cc1 (stereo not given),0.167% [at 46 µM],
CCCC1C(CC)=CC(CC)=CN1c1ccccc1 (stereo not given),0.0789%,
Cc1cc(O)c(C(C)C)cc1Cl,,inactive
O=C(N/N=C/c1ccc([N+](=O)[O-])o1)c1ccc(O)cc1,0.101% [at 18.6 µM],
CC1(C)C2=CCCC(C)(C)[C@]23CC[C@H]1C3,-0.396%,
COCCOC,-0.0209%,
CN1CCN(CCCN2c3ccccc3Sc3ccc(S(=O)(=O)N(C)C)cc32)CC1,0.005% [at 18.6 µM],
CCCCCCCCCCCC(=O)[O][Sn]([CH2]CCC)([CH2]CCC)[O]C(=O)CCCCCCCCCCC,0.194% [at 46 µM],
c1cnc2c(n1)CCCC2,0.485%,
COc1cc2c(N3CCN(C(=O)Nc4ccc(OC(C)C)cc4)CC3)ncnc2cc1OCCCN1CCCCC1,-1.4% [at 46 µM],
OC(CCCN1CCCCC1)(c1ccccc1)c1ccccc1,0.0422% [at 46 µM],
Cc1ccnc2ccccc12,0.131%,
CCC(C(=O)OCCOCCN(CC)CC)c1ccccc1 (stereo not given),0.0739% [at 46 µM],
CCCCC(=O)O[C@]1(C(=O)CO)CC[C@H]2[C@@H]3CCC4=CC(=O)CC[C@]4(C)[C@H]3[C@@H](O)C[C@@]21C,-0.27% [at 46 µM],
CCCC(=O)O[C@]1(C(=O)COC(=O)CC)CC[C@H]2[C@@H]3CCC4=CC(=O)CC[C@]4(C)[C@H]3[C@@H](O)C[C@@]21C,-0.129% [at 46 µM],
